Experimental data published in PubChem BioAssay (NCATS).
Records with an inconclusive call do not appear. Active and inactive are the calls of the source. Calls follow the shape of the dose curve; as a rule, active = well fitted curve in the direction sought with a large enough effect; inconclusive = small, poorly fitted or top-dose-only effect, or another doubt; inactive = no such curve, though single readings can be large; an effect the other way counts as inactive or inconclusive.

What was measured:
MKL-2 = assay: qHTS assay to identify novel small-molecules to repurpose for Merkel cell carcinoma treatment (AID 1296009); conditions: MCC and control cell lines, CellTiter-Glo viability, 72 h; series mostly up to 46 µM; also: nearly all actives have a fitted effect of over 60% in size
Method in brief: (§1)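 Dose-response viability screen; 72 hr exposure at 37 degree celsius; CellTiter-Glo added, 10 min room temperature, luminescence read; RLUs scaled between no-cell and DMSO wells.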

UISO = assay: as above; conditions: MCC and control cell lines, CellTiter-Glo viability, 72 h; series mostly up to 46 µM
Method in brief: as §1

WaGa = assay: as above; conditions: MCC and control cell lines, CellTiter-Glo viability, 72 h; series mostly up to 46 µM
Method in brief: as §1

C33A = assay: Primary qHTS to identify gynecologic anti-cancer compounds using libraries of approved drugs and bioactive compounds (AID 1345084); conditions: Gynecologic cancer cell panel viability, ATPlite luminescence, 48 h; series mostly up to 57.5 µM; also: nearly all actives have a fitted effect of over 55% in size
Method in brief: (§2)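 Measured: luminescence after ATPlite addition (15 min, RT). Exposure: 48 h, 37 C, 5% CO2.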

CAOV3 = assay: as above; conditions: Gynecologic cancer cell panel viability, ATPlite luminescence, 48 h; series mostly up to 57.5 µM
Method in brief: as §2

CASKI = assay: as above; conditions: Gynecologic cancer cell panel viability, ATPlite luminescence, 48 h; series mostly up to 57.5 µM
Method in brief: as §2

Es-2 = assay: as above; conditions: Gynecologic cancer cell panel viability, ATPlite luminescence, 48 h; series mostly up to 57.5 µM
Method in brief: as §2

HeLa = assay: as above; conditions: Gynecologic cancer cell panel viability, ATPlite luminescence, 48 h; series mostly up to 57.5 µM
Method in brief: as §2

Hek293T = assay: as above; conditions: Gynecologic cancer cell panel viability, ATPlite luminescence, 48 h, control line for the selectivity index; series mostly up to 57.5 µM
Method in brief: as §2

Measured: activity change, negative = cytotoxicity
% is scaled to controls: 0 for no effect and ±100 for the full control effect.

C[C@]1(Cn2ccnn2)[C@H](C(=O)O)N2C(=O)C[C@H]2S1(=O)=O
inactive: all assays above

CC(=O)SC[C@@H](Cc1ccccc1)C(=O)NCC(=O)OCc1ccccc1
inactive: all assays above

CN1C(C)(C)CCCC1(C)C
inactive: all assays above

O=C1CC[C@@H](C(=O)O)N1
inactive: all assays above

CC(C)CCOC(=O)c1ccc(N(C)C)cc1
inactive: all assays above

CCCCCOC(=O)Nc1nc(=O)n([C@@H]2O[C@H](C)[C@@H](O)[C@H]2O)cc1F
inactive: all assays above

CC(=O)Nc1ccc(OCCOCCOc2ccc(NC(C)=O)cc2)cc1
inactive: all assays above

Cc1cccc(Nc2ccccc2C(=O)O)c1C
inactive: all assays above

CCN(CC)S(=O)(=O)c1ccc(C(=O)O)cc1
inactive: all assays above

O=c1[nH]cnc2nc[nH]c12
inactive: all assays above

CCN1CC(CCN2CCOCC2)C(c2ccccc2)(c2ccccc2)C1=O (stereo unspecified)
inactive: all assays above

CCCCCCCCCCOc1cc2c(=O)c(C(=O)OCC)c[nH]c2cc1OCC
inactive: MKL-2 10.7% [at 4.84 µM] | UISO 13.6% [at 4.84 µM] | WaGa -1.72% [at 4.84 µM] | C33A 1.85% [at 6.55 µM] | CAOV3 22.4% [at 6.55 µM] | CASKI 19.5% [at 6.55 µM] | Es-2 -0.35% [at 6.55 µM] | HeLa -1.47% [at 6.55 µM] | Hek293T 4.2% [at 6.55 µM]

COc1ccc2cc(CCC(C)=O)ccc2c1
not listed: Hek293T
inactive: all other assays above

CCc1cccc(CC)c1NC(=O)CN(CC(=O)O)CC(=O)O
inactive: all assays above

CC(=O)Oc1cccc(C)c1
inactive: all assays above

Cc1cc(OI)c(C(C)C)cc1-c1cc(C(C)C)c(OI)cc1C
inactive: all assays above

Cn1c(=O)c2c(ncn2CCO)n(C)c1=O
inactive: all assays above

Cc1cccc(C)c1NC(=O)CC12CCCN1CCC2
inactive: all assays above

Cc1cc(-n2nc3ccc(Cl)cc3n2)c(O)c(C(C)(C)C)c1
inactive: all assays above

CC(C)(C)C(=O)OCOC(=O)[C@@H]1N2C(=O)[C@@H](NC(=O)[C@H](N)c3ccccc3)[C@H]2SC1(C)C
inactive: all assays above

CC(C)=CCC/C(C)=C/CO
inactive: all assays above

O=C1c2ccccc2C(=O)C1c1ccc(Br)cc1
inactive: all assays above

CC(CSC(=O)c1ccccc1)C(=O)N1C[C@@H](Sc2ccccc2)C[C@H]1C(=O)O (stereo partly specified)
inactive: all assays above
